MEKK2 mut-MEK5 – MEK5 binding signal on mutant MEKK2 PB1, primary screen, biochemical, multiplex bead flow cytometry, Alexa488-MEK5 | percent response, % at 10 µM | AID 1530, 2009 | Alexa488-MEK5 binding to MEKK2 mutant | 0.35% of 290,000 active; in the data active = percent response above about 24%, passing the limit was not always enough
MEKK3 PB1 HTS – modulators of MEKK3-MEK5 PB1 binding, primary screen, biochemical, wildtype MEKK3, multiplex bead flow cytometry, Alexa488-MEK5. binding response (% of control), % at 10 µM. bead-based flow cytometry, Alexa488-MEK5 binding to MEKK3; actives lie on both sides; 0 = blocked by unlabeled MEK5, 100 = vehicle. Mitogen-activated protein kinase kinase kinase 3 (Homo sapiens), Q99759. 1.4% of 290,000 active;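 active = binding response more than 3 SD above or below the average of its plate-row segment, actives on both sides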;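 note: Alexa488 bead fluorescence after subtracting the streptavidin-only scavenger bead signal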
MEKK2wt PB1 HTS – modulators of MEK5 binding to wildtype MEKK2, primary screen, biochemical, multiplex bead flow cytometry, Alexa488-MEK5; Mitogen-activated protein kinase kinase kinase 2 (Homo sapiens), Q9Y2U5; Alexa488-MEK5 binding to MEKK2 WT; actives lie on both sides; binding response (% of control), % at 10 µM; 1.1% of 290,000 active; in the data active = binding response below about 67% or above about 130%
CendR NRP1 mod – modulators of CendR peptide binding to NRP-1, primary screen, biochemical, fluorescence polarization, uHTS; Neuropilin-1 (Homo sapiens), O14786; FAM-RPARPAR peptide binding to NRP-1; inhibition, % at 25 µM; 0.85% of 360,000 active; AID 602438, 2012;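 active = inhibition or corrected inhibition above about 18%, plus a signal ratio from 0.5 to 1.5, limit read from the data, passing the limit was not always enough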
Target sequence (O14786 whole entry, looked up): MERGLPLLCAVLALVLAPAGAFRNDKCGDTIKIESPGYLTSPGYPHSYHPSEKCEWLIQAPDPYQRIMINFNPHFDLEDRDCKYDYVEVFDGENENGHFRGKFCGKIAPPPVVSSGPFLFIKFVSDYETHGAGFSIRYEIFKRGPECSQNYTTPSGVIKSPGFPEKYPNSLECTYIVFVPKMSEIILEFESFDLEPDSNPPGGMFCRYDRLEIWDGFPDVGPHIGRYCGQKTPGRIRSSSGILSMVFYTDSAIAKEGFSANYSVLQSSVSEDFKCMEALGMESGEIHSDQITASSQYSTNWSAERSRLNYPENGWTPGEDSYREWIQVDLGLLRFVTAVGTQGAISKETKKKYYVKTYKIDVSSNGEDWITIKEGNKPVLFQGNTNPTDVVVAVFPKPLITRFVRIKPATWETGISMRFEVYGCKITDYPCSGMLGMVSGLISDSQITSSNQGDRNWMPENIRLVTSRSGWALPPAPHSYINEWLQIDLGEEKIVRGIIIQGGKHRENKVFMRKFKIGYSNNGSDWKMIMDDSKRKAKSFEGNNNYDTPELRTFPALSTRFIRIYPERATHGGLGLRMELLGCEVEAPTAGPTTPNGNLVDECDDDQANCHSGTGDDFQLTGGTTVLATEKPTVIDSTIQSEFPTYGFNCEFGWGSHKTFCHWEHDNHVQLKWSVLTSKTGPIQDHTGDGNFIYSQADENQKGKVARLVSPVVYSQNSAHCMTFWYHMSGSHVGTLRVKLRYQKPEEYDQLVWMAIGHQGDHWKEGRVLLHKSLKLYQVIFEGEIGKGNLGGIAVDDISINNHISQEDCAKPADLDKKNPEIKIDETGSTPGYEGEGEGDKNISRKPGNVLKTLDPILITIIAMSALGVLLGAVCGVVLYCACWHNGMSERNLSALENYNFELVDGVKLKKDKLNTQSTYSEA
SKN-1 inh – suppressors of acrylamide-induced Pgst-4::GFP reporter in worms, primary screen, SKN-1 inhibitor project, whole organism, uHTS, GFP/RFP fluorescence ratio, strain VP596 | inhibition, % at 21.8 µM | AID 624304, 2012 | 0.49% of 360,000 active | C. elegans VP596 Pgst-4::GFP/RFP ratio, 24 h;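 active = interference check ratio from 0.5 to 1.5 plus GFP to RFP signal ratio inhibition reaching or exceeding a fixed threshold, cut at about 30% in these data, passing the limit was not always enough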
Hits are given with their value; i = inactive; nt = no result given; [ ] = dose if it differs, or a comment. A selection: hits, their analogues and other compounds. The true share with any hit is near 3.2%.

SMILES	MEKK2 mut-MEK5	MEKK3 PB1 HTS	MEKK2wt PB1 HTS	CendR NRP1 mod	SKN-1 inh
CCCCC(CC)CO (stereo not drawn)	nt	nt	nt	i	i
CCOC(=O)c1c(CN2CCNCC2)nc2ccc(Cl)cc2c1-c1ccccc1	nt	nt	nt	i	i
CCc1c(O)nc(SCC(=O)Nc2ccccc2)n(-c2ccccc2C)c1=O	nt	nt	nt	i	i
CS(=O)(=O)c1ccccc1-c1nnc(NC(=O)Cc2ccccc2)o1	i	i	i	i	i
CC(C)Cn1c(CN2C(=O)c3ccccc3C2=O)nc2ccccc2c1=O	i	i	i	i	i
O=S(=O)(c1cccc2ccccc12)N1CCSC1	i	i	i	30	i
Cc1ccc(C(=O)NNC(=O)CSc2nnc(C3CC3)n2C)cc1	i	i	i	i	i
O=C1c2ccccc2C(=O)c2c1ccc(C(=O)N1CCCCC1)c2NCCO	i	i	i	i	40.4
CCc1nc2ccc(C(=O)NCc3ccc(OC)cc3)cn2c1N(CC)CCOC	nt	nt	nt	i	i
CN1CCN(S(=O)(=O)c2ccc(NC(=O)Nc3cccc(Cl)c3)cc2)CC1	i	i	i	27	i
Cc1nnc(-c2cccc(Br)c2)c2cn(-c3cccc(Br)c3)nc12	i	i	i	i	36
CCOc1ccc(NC(=S)NCCCc2ccccc2)cc1	i	i	i	i	i
CN(C)CCN(C(=O)c1ccc(C(=O)c2ccccc2)cc1)c1nc2cc3c(cc2s1)OCO3	i	i	140	i	i
Cc1nn(C(C)C(=O)NCCCN2CCCCCC2)c(=O)c2c1sc1ccccc12 (stereo not drawn)	27	i	162	i	i
O=C1c2ccccc2C(=O)N1c1cccc(-c2csc(Nc3ccc4c(c3)OCO4)n2)c1	i	i	i	nt	nt
COC(=O)c1sc(NC(=O)c2cc(C)on2)nc1C	i	i	i	i	i
COC(=O)[C@@]12CCCCN1[C@H](c1ccc(-c3ccc4c(c3)OCO4)cc1)[C@H]1C(=O)N(C)C(=O)[C@H]12	nt	nt	nt	30	i
COc1ccc(S(=O)(=O)N2CCOC2CNC(=O)C(=O)NCc2ccc3c(c2)OCO3)cc1 (stereo not drawn)	i	i	i	23.4	i
Cc1noc(C)c1C(=O)OCC(=O)NCc1ccccc1	nt	nt	nt	24	i
CCCOc1ccc(/C=N/NC(=O)CN2CCCCC2)cc1OCC	i	i	i	i	i
CN(C)S(=O)(=O)NCCNC(=O)c1cc(OCC(F)(F)F)ccc1OCC(F)(F)F	i	i	i	i	i
COc1ccc(-c2csc(C(O)c3ccc(F)c(F)c3)n2)cn1 (stereo not drawn)	nt	nt	nt	21	i
CCOc1ccc(C(=O)OCC(=O)Nc2ccc3c(c2)OCCO3)cc1OC	nt	nt	nt	24.6	i
Cc1cccnc1NC(=O)c1ccco1	nt	nt	nt	21.6	i
COC(=O)/C=C/c1ccccc1S(=O)(=O)N(Cc1ccccc1)Cc1ccco1	i	i	i	17	i
SMILES	MEKK2 mut-MEK5	MEKK3 PB1 HTS	MEKK2wt PB1 HTS	CendR NRP1 mod	SKN-1 inh
CCc1ccccc1OCC(=O)NNCC(=O)Nc1cccc(C#N)c1	nt	nt	nt	i	i
O=S(=O)(c1ccc(S(=O)(=O)N(Cc2ccccc2)Cc2ccco2)cc1)N1CCCC1	i	i	i	i	i
CCN(CC)c1ccc(-c2sc(Nc3ccccc3)n[n+]2-c2ccc(F)cc2)cc1	76	i	33	i	i
Cc1cc(NC(=O)COC(=O)c2ccc(C)c(C)c2)no1	nt	nt	nt	26	i
O=C(OCc1nnc(-c2ccc(Cl)cc2)o1)c1ccc(O)cc1	i	i	i	29	i
COC(=O)c1nc(-c2ccc(C)cc2)oc1N(C)C	i	i	i	i	i
